Source: PubChem BioAssay
This is a sample that favours compounds with a hit; in the whole collection about 1.8% have one here.
MBD2 DNA inh: inhibitors of human MBD2 binding to methylated oligonucleotide; TR-FRET; inhibition, % at 4.4 µM; actives 0.31% (n = 370,000); AID 686964; in the data active = inhibition above about 13%
Target sequence (Q9UBB5 whole entry, looked up): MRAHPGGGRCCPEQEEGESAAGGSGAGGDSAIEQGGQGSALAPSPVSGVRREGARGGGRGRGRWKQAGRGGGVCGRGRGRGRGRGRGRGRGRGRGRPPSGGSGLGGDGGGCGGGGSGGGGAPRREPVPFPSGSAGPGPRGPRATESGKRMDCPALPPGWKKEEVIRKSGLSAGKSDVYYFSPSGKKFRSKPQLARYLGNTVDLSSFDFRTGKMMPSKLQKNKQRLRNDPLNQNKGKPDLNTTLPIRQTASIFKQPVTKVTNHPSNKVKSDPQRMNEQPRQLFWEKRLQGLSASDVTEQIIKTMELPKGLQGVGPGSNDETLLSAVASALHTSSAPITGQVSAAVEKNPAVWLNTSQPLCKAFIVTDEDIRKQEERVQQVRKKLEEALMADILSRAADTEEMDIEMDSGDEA
UBC13 inh: human UBC13 polyubiquitination inhibition. actives 0.47% (n = 330,000). AID 485273. inhibition, % at 20 µM. UBC13 polyubiquitin chain formation, TR-FRET. P61088; in the data active = inhibition above about 45%, passing the limit was not always enough
Target sequence (P61088 whole entry, looked up): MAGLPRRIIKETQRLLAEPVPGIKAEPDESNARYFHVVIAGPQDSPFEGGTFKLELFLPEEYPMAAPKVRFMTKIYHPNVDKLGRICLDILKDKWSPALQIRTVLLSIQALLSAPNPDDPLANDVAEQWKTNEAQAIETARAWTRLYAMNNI
Neddylation inh: inhibitors of human cullin neddylation | calls only at 25 µM | P61081+Q13564 | TR-FRET cullin neddylation, biochemical | actives 0.58% (n = 360,000); in the data active = inhibition above about 36%
UHRF1 binding: human UHRF1 methylated DNA binding inhibitors; UHRF1 binding to methylated oligo, TR-FRET; Q96T88; inhibition, % at 4.4 µM; actives 0.75% (n = 370,000); in the data active = inhibition above about 21%;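 also: UHRF1 SRA domain binding a hemimethylated CpG hairpin DNA probe; 0% = median of test compound wells and 100% = reference inhibitor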
An asterisk follows results filed as active; i = inactive; nt = no result given; + = active, no number.

SMILES	MBD2 DNA inh	UBC13 inh	Neddylation inh	UHRF1 binding
CN(C)c1ccc(-c2nc3ccccc3c(=O)[nH]2)cc1	12	0	+	18
Cc1cc(C)cc(OCC(=O)NC2CCCc3ccccc32)c1 (centres undefined)	-1	-5	i	21*
Nc1cccc2c(O)cccc12	-6	-43	+	2
O=S(=O)(NCC(c1cccnc1)N1CCOCC1)c1ccc(Cl)cc1 (centres undefined)	-6	-12	i	25*
COc1ccc(C(=O)OCC(=O)NCCCc2ccccc2)cc1[N+](=O)[O-]	1	4	i	5
O=C(Nc1cccnc1)c1ccc2c(c1)C(=O)N(Cc1cccnc1)C2=O	-1	-2	i	-1
CCOc1ccc(-c2ccc3nnc(SCC(=O)NCC4CCCO4)n3n2)cc1 (centres undefined)	-1	12	+	0
COCCCNC(=O)Cn1nc(-c2cccc(OC)c2)ccc1=O	-3	3	i	-3
CCOc1ccc(S(=O)(=O)N2CCCCC2)cc1NC(=O)CN1C(=O)NC(C)(c2ccccc2)C1=O (centres undefined)	-6	-2	i	-4
Cc1ccc2nc(-c3ccccc3)cn2c1	1	11	+	4
O=C(NCC1CCN(C(=O)C(=O)c2cccs2)CC1)c1ccc2c(c1)OCO2	0	nt	nt	8
CCN(CC)c1ccc(S(=O)(=O)N2CCOCC2)cc1NC(=O)COC(=O)/C=C/c1ccccc1	-7	nt	i	-1
O=C(c1cc2nc(-c3ccco3)cc(C(F)(F)F)n2n1)N1CCCCCC1	-3	5	+	0
C#CCOCCOCCOCCNc1nc(N2CCN(C(=O)CCCCCCCCCCNC(=O)[C@H](CCCCN)n3cc(C[C@@H](C)CC)nn3)CC2)nc(N2CCN(C(=O)CCCCCCCCCCNC(=O)[C@@H]([C@H](C)O)n3cc(C)nn3)CC2)n1	nt	118*	i	nt
C=CC(=O)Nc1ccc(CN2C(=O)N(c3c(Cl)c(OC)cc(OC)c3Cl)Cc3cnc(NCCCCN(CC)CC)nc32)cc1	nt	63*	i	nt
Cc1cc(/C=C2\C(=N)N3N=C(S(C)(=O)=O)SC3=NC2=O)c(C)n1Cc1ccccc1	2	-10	+	-4
COCc1cc(=O)n2[nH]c(-c3ccsc3-n3c(C)ccc3C)cc2n1	36*	14	i	72*
Cc1cccc2c1nc(-c1ccccc1)n1nnnc21	-1	3	i	-2
Cc1cc(C(=O)N/N=C/c2sccc2C)no1	2	-6	i	23*
Cc1ccc(C(=O)CCC(=O)Nc2ccc(C)cn2)cc1	-4	12	i	29*
CCc1nc2ccc(C(=O)Nc3cccc(NS(C)(=O)=O)c3)cn2c1N(C)CCCc1ccccc1	-2	nt	i	-1
Cc1cnc(C(=O)N2CCc3c([nH]c4ccccc34)C2c2ccc(F)cc2)cn1 (centres undefined)	4	7	i	21*
CCCC(=O)Nc1cc(-c2nc3ncccc3o2)ccc1C	-4	-3	nt	1
CCOC(=O)c1c(NC(=O)COc2ccccc2OCC)sc2c1CC(C)(C)NC2(C)C	nt	14	i	nt
O=C(c1cccc(S(=O)(=O)N2CCOCC2)c1)N1CCCCCC1	1	2	i	40*
SMILES	MBD2 DNA inh	UBC13 inh	Neddylation inh	UHRF1 binding
CC1CC(C)CN(S(=O)(=O)N2CCCC(C(=O)NCc3ccccc3Cl)C2)C1 (centres undefined)	10	3	i	22*
O=C(Nc1ccc(N2CCOCC2)cc1)C1CCN(C(=O)OCc2ccccc2)CC1	8	-2	i	4
CC1CCN(C(=O)Cn2c(=O)c3cccn3c3ccccc32)CC1	-5	-2	i	0
CCCCCCc1c(C)c2ccc(OCC(=O)N3CCC[C@H]3C(=O)O)c(C)c2oc1=O	1	-23	+	3
C/C(=N\NC(=S)Nc1ccccc1C)c1ccc(O)cc1	nt	50*	i	nt
FC(F)(F)c1cc(-c2ccccc2)nc(NCc2cccnc2)n1	-1	-8	i	0
CCN1CCN(C(=O)c2cnn3c(C(F)F)cc(-c4ccc(C)cc4)nc23)CC1	-3	10	+	-2
O=C(NCCCN1CCCC1=O)c1cc(-c2ccc(F)cc2)nc2ccccc12	6	6	i	-1
CCc1ccc2nc(Nc3ccc(OC)cc3OC)c(C#N)cc2c1	3	26	i	22*
Cn1c(=O)c2cc(NC(=S)NCc3ccccc3F)ccc2n1Cc1ccccc1	-6	nt	nt	-1
Cc1onc(-c2c(F)cccc2Cl)c1C(=O)N1CCN(c2ncccn2)CC1	2	-2	i	3
CC(C)C[C@@H](CN)NC(=O)c1nc[nH]c1C(=O)N[C@@H](Cc1c[nH]c2ccccc12)C(=O)CNC[C@H](C)NC(=O)c1nc[nH]c1C(=O)N[C@@H](CC(=O)O)C(=O)O	7	nt	i	22*
Cc1ccc(S(=O)(=O)/N=C2/NC(=O)/C(=C/c3ccc(Br)o3)S2)cc1	25*	-20	i	81*
COc1ccccc1Nc1ccc2c(O)cc(S(=O)(=O)O)cc2c1	24*	nt	+	47*
CC(C)c1ccc(C(=O)NCCCNC(=O)c2cnccn2)cc1	1	6	i	0
Cc1cc(C)n2cc(CSc3nnnn3C)nc2n1	3	16	nt	-1
CCOC(=O)C1CCCN(C(=O)Nc2c(-c3ccccc3)noc2C)C1 (centres undefined)	4	4	i	32*
Nc1ccc2c(O)cc(S(=O)(=O)O)cc2c1	4	nt	i	21*
CN(C)/C=C/C(=O)c1cnc(-c2cccc(Cl)c2)s1	1	10	i	0
CC1(c2nnnn2Cc2ccccc2)CCC(=O)N1CCc1ccc(O)cc1 (centres undefined)	6	nt	i	24*
CCC(CC)C(=O)Nc1cccc(C(=O)Nc2nnc(C)s2)c1	-4	-9	i	23*
CCCCCCNc1ccc(C(=O)OCC)cc1	-4	nt	i	-1
CC(=Nc1ccc(C)cc1C)c1sc2ccccc2c1O	-1	10	+	1
Cn1cncc1C#Cc1ccc2cc(C3(O)CCCCC3)oc(=O)c2c1	-2	-3	i	2
CC1=CC(C)(C)n2c(O)c(N=NC(N)=S)c3c(C)ccc1c32	-5	19	i	0
SMILES	MBD2 DNA inh	UBC13 inh	Neddylation inh	UHRF1 binding
C#CCOCCOCCOCCNc1nc(N2CCN(C(=O)[C@H](CCC(=O)O)n3cc(CN)nn3)CC2)nc(N2CCN(C(=O)[C@H](CCC(=O)O)n3cc([C@@H](N)[C@H](C)CC)nn3)CC2)n1	6	-13	i	22*
N#Cc1c(N)n[nH]c1Cc1cccc2ccccc12	-1	6	i	0
CCOC(=O)c1cccc(N2C(=O)Nc3ccccc3N2O)c1	3	-2	i	23*
c1ccc(-c2cc3ncccc3cn2)cc1	-8	0	i	1
Cc1ccccc1N1CCN(C(=O)[C@@H]2CCCN2C2=NS(=O)(=O)c3ccccc32)CC1	0	8	i	7
COc1ccccc1CNC(=O)COC(=O)c1cc(-c2ccco2)nc2ccccc12	20*	30	i	31*
